GLP1R ag – agonists of human GLP-1 receptor; HEK293 GLP-1R CRE-luciferase, luminescence, 4-6 h; cells express a hypersensitive GLP-1R form; AID 624172; hit rate 0.007% among 380,000; Potency, µM (doses to about 45.6 µM), actives largely listed as activators
HEK293 tox – cytotoxicity in counter-screen for GLP-1R inverse agonists; HEK293 cAMP-luciferase reporter cells, luminescence, 24 h; Potency, µM (doses to about 38.3 µM), most hits filed as inhibitors; hit rate 0.13% among 410,000; AID 624418;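 note: loss of luciferase light is scored as toxicity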
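Cells in DMEM/10% Nu serum/1% pen-strep, 1536-well format. Pre-incubated 12 h, dosed with 23 nL compound, incubated a further 24 h. Luciferase detection, 12 min at room temp, luminescence.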
VP16 counter – Gal4-VP16 reporter inhibition counter-screen; Potency, µM (titrated, usually from 53.6 µM), usual class: inhibitors; hit rate 3.5% among 310,000; Drosophila S2 Gal4-VP16 UAS-luciferase, luminescence, 20 h;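 note: Gal4-VP16 expression switched on by copper sulfate through the metallothionein promoter; nearly all actives have a fitted effect of over 50% in size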
RORgamma inh – blocks mouse ROR gamma transcriptional activity | P51450 | Drosophila S2 Gal4-RORgamma UAS-luciferase reporter, 20 h | Potency, µM (titrated, usually from 53.6 µM), actives largely listed as inhibitors | hit rate 5.4% among 310,000; note: nearly all actives have a fitted effect of over 60% in size
Target sequence (P51450 whole entry, looked up, the tested form may be a part): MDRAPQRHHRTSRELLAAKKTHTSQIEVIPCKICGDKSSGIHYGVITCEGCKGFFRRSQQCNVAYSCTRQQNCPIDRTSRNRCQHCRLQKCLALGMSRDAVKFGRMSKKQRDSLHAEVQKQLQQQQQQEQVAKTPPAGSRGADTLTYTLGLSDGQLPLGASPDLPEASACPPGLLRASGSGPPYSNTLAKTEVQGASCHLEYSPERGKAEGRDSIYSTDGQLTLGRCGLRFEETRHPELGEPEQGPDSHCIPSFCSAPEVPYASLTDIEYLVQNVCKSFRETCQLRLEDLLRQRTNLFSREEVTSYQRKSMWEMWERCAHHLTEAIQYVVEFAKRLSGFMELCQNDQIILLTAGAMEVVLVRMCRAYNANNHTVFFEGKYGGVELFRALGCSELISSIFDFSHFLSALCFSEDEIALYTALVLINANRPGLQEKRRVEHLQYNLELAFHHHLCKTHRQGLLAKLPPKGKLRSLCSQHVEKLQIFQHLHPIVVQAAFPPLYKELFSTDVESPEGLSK
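Read-out: Photinus luciferase luminescence; inhibitors lower reporter signal. Insect Schneider cells with Gal4-ROR gamma fusion under metallothionein promoter, UAS reporter; 700 uM final copper sulfate induction, 20 hr, ambient temperature.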
GLP-1R inv ag – GLP-1 receptor (human) inverse agonism | HEK293 GLP-1R CRE-luciferase, luminescence, 24 h; GLP-1R form is constitutively active | Potency, µM (series often up to 38.3 µM), most hits filed as inhibitors | hit rate 1.6% among 410,000 | AID 624417; note: nearly all actives have a fitted effect of over 55% in size
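Inverse agonists were sought by their lowering of basal cAMP reporter luciferase output in HEK293 cells stably carrying constitutively active human GLP-1R, after 24 h compound treatment.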
Numbers stand for hits; . = inactive; ? = inconclusive; / = not tested or not shown; [ ] = another dose, or the depositor's remark. Most compounds without a hit are left out; they make up all but 5.9% or so of the library. Calls come from the whole dose curve; as a rule, active = well fitted curve in the direction sought with a large enough effect; inconclusive = small, poorly fitted or top-dose-only effect, or another doubt; inactive = no such curve, though single readings can be large; an effect the other way counts as inactive or inconclusive.

SMILES | GLP1R ag | HEK293 tox | VP16 counter | RORgamma inh | GLP-1R inv ag
COc1ccc(C2c3[nH]c4ccccc4c3CCN2Cc2ccoc2)c(F)c1 (stereo unspecified) | . | . | . | . | 4.47µM
CC1C(c2ccccc2)OCCN1C(=S)NC(=O)c1ccccc1 (stereo unspecified) | . | . | / | / | .
COCC(=O)N/N=C/c1c(C)[nH]n(-c2ccccc2)c1=O | . | . | ? | 0.63µM | .
COc1cc(C(=O)NC(c2ccc(Cl)cc2)c2cc(Cl)c3cccnc3c2O)cc(OC)c1OC (stereo unspecified) | / | . | / | / | ?
O=C1C[C@@H](O)[C@@H](O)[C@H]2[C@@H]3C(=O)N(Cc4ccccc4)C(=O)[C@@H]3CC[C@H]12 | / | / | .[10 µM] | .[10 µM] | /
CCCOC(=O)NCCCN(C)C | / | / | . | . | /
CCC(C)c1ccc(OCCn2cc(/C=N/NC(=O)CSc3nnc(C)s3)c3ccccc32)cc1 (stereo unspecified) | . | . | 22µM | ? | ?
COC(=O)c1c(NC(=O)/C=C/C(=O)O)sc(C)c1-c1ccc(C)c(C)c1 | . | ? | . | 4.5µM | ?
NNC(=S)NC1CC2CC1C1C=CCC21 (stereo unspecified) | . | . | 2.82µM | 0.447µM | ?
N#Cc1ccccc1Cn1cc(C#N)c2ccccc21 | . | . | . | . | ?
CCCNC(=S)N(Cc1ccccc1)Cc1nc2ccccc2c(=O)[nH]1 | . | . | ? | 13µM | ?
c1ccc(-c2ccc(-c3nccc4ccccc34)[nH]2)cc1 | / | / | 10µM | 5.01µM | /
O=[N+]([O-])c1cccc(-c2cn(-c3ccccc3)c(=S)[nH]2)c1 | . | . | 11µM | 2µM | .
COc1ccc(/C=C2\SC(=S)N(CCC(=O)Nc3cccc(O)c3)C2=O)cc1 | . | . | . | ? | .
NC(=S)N/N=C/c1cc([N+](=O)[O-])ccc1Cl | . | . | . | 25.1µM | .
CN(C)S(=O)(=O)c1ccc(C(=O)Nc2nc3ccccc3[nH]2)cc1 | . | . | ? | 11.2µM | .
Cc1c(/C=N\NC(=O)C2COc3ccccc3O2)c2ccccc2n1C (stereo unspecified) | ? | . | . | . | ?
Cc1cccc(C)c1Nc1oc(-c2ccccc2)nc1-c1ccccc1F | / | / | . | . | /
Cc1cccc(OCCn2cc(/C=N/NC(=O)c3ccncc3)c3ccccc32)c1 | . | ? | 5.6µM | 4.5µM | ?
O=C(CSc1nccn1Cc1ccc2c(c1)OCO2)Nc1ccccc1F | / | . | / | / | .
COc1ccc(OC)c(NC(=O)Cn2cnc3ccc(S(=O)(=O)N4CCC(C)CC4)cc3c2=O)c1 | . | . | / | / | .
O=C(c1ccco1)N1CCN(C(=O)C2CCCc3c2[nH]c2ccc(Cl)cc32)CC1 (stereo unspecified) | . | . | . | ? | 5µM
C=CCOC(=O)C(C(C)=O)C(NC(=O)OC)c1cccc(F)c1 (stereo unspecified) | / | / | .[10 µM] | .[10 µM] | /
Cn1c(N)c(C(=O)COC(=O)c2ccccc2C(=O)c2ccc(Cl)cc2)c(=O)n(C)c1=O | . | . | / | / | 11.2µM
Cc1nn(-c2ccccc2)c(Cl)c1/C=N/NC(=O)c1ccccc1F | . | . | . | . | .
SMILES | GLP1R ag | HEK293 tox | VP16 counter | RORgamma inh | GLP-1R inv ag
Cc1ccc(CNC(=S)Nc2cc(C)ccc2OC(F)F)cc1 | . | ? | ? | 4.5µM | ?
Cc1ccccc1NC(=O)c1c([N+](=O)[O-])c(C(C)(C)C)nn1C | . | . | . | . | ?
CCOc1ccccc1Nc1nc(-c2sc(NC(=O)c3cccc(Cl)c3)nc2C)cs1 | . | . | . | 11.2µM | .
CCCCn1c(CN2CCN(c3ccccc3)CC2)nc2c1c(=O)n(C)c(=O)n2C | . | . | 6.3µM | . | .
CCOC(=O)C1=C(CNCCc2ccc(Cl)cc2)NC(=O)NC1c1ccc2c(c1)OCO2 (stereo unspecified) | . | . | . | . | 6.31µM
O=C(CCNS(=O)(=O)c1ccccc1C(F)(F)F)NCCCSc1ccccc1 | . | . | . | . | 13µM
CC1(C)CCCC2(C)C3C(O)CC2(C)C(O)C31 (stereo unspecified) | / | / | . | . | /
COc1cc(C(=O)NCC(c2cccs2)N2CCc3ccccc32)cc(OC)c1OC (stereo unspecified) | . | . | / | / | ?
Cc1onc(-c2ccccc2Cl)c1C(=O)Nc1nc2c(s1)CCCC2 | . | . | . | . | 10µM
O=C1NC[C@H](CC2CCCCC2)N(CCc2cccc3ccccc23)C1=O | . | . | / | / | .
CCOC(=O)c1c(C)[nH]c(CCC(=O)Nc2ccc(C)c(F)c2)c1C | / | . | / | / | .
Cc1c(/C=C/C(=O)c2cccs2)cnn1C | . | . | . | . | .
O=c1c2ccccc2[nH]c(=S)n1-c1cccc(S(=O)(=O)N2CCCC2)c1 | . | . | ? | 3.16µM | .
O=C(O)c1cc(N2CCCCC2)nc2ccccc12 | . | . | / | / | .
CCc1ccc(-n2c(Cn3nc(C(F)(F)F)cc3C)n[nH]c2=S)cc1 | . | . | ? | 3.98µM | .
O=C(c1ccc(C(F)(F)F)cc1)N1CCN(S(=O)(=O)c2ccc3c(c2)OCCCO3)CC1 | . | . | . | 13µM | ?
CCOC(=O)C1CCC(CN(Cc2cccc(Br)c2)S(=O)(=O)c2ccc(C)cc2)CC1 (stereo unspecified) | / | . | / | / | .
C#CCN(C[C@@H]1[C@@H](OC(=O)NCc2ccco2)[C@@H](OC(=O)NCc2ccco2)Cn2c(=O)ccc(=O)n21)S(=O)(=O)c1ccc(C)cc1 | . | ? | / | / | 10µM
O=C(NC1CCCC1)C(c1ccco1)N(C(=O)c1ccco1)c1ccccc1 (stereo unspecified) | . | . | . | . | .
COc1ccc(CNC(=S)N/N=C(/C)c2ccccc2)cc1 | . | . | ? | 8.9µM | ?
Cc1[nH]n(-c2ccccc2)c(=O)c1/C=N/O | . | . | 3.5µM | 2.5µM | .
CN1CCN(C(=O)c2ccc3c(=O)n(CCc4ccccc4)c(=S)[nH]c3c2)CC1 | . | . | / | / | .
O=C(Nc1ccccc1N1CCCCC1)C1CCN(S(=O)(=O)c2cccc(C(F)(F)F)c2)CC1 | . | . | / | / | 11.2µM
O=C(CSC1=NCCS1)Nc1ccc2ccccc2c1 | . | . | . | . | .
Cc1occc1C(=O)NNC(=O)COc1ccc(Br)cc1Br | . | . | . | . | .
COc1ccc(C2C=C(C34CC5CC(CC(C5)C3)C4)NC(=S)N2)cc1 (stereo unspecified) | . | ? | 1.6µM | 0.79µM | ?
CC(C)(C)c1cc(Cl)ccc1OCCOCCN1CCCC1 | . | ? | . | . | ?
CC(C)C(=O)N1CCN(c2ccc(NC(=S)NC(=O)c3cc4ccccc4o3)cc2)CC1 | . | . | ? | 5µM | .
O=C1OCCN1C(=O)[C@H]1[C@H](c2ccccc2)C(c2cccc(Cl)c2)=NN1c1ccc(Br)cc1 | . | . | . | . | .
CCOC(=O)N1CCN(C(=S)Nc2cccc(C)c2)CC1 | . | . | . | . | .

From PubChem BioAssay
